The sample as a whole holds a higher share of hits than the screen did.
TbPYK inhibitor: blocks Trypanosoma brucei pyruvate kinase | AID 624173 | Potency, µM (doses to about 76.8 µM), most hits filed as inhibitors | TbPYK enzyme, Kinase-Glo Plus ATP luminescence, 45 min | Q57TT1 | 0.12% of 410,000 active; also: nearly all actives have a fitted effect of over 50% in size
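T. brucei PYK with substrate was exposed to pin-transferred compounds across a concentration series, then started with 130 uM ADP (final). After 45 min at room temperature, Kinase-Glo Plus luminescence was read, normalized and curve-fitted.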
Cycloheximide cs: affects cycloheximide protein synthesis inhibition readout, counter-screen; cell reporter, cycloheximide protein synthesis inhibition counterscreen; max response, %; 12% of 300,000 active; in the data active = max response mostly above about 13%, no sharp cut-off; inactive = mostly below about 14%; also: read at 38.3 µM for the half of the compounds with a filed dose
LmPK inh: LmPK (Leishmania mexicana) enzyme inhibition | Q27686 | 0.37% of 290,000 active | Potency, µM (series often up to 57.5 µM), most hits filed as inhibitors | purified LmPK, Kinase-Glo ATP luminescence, 1 h
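Purified LmPK (0.1 nM) with 0.5 mM PEP and 0.1 mM ADP in imidazole buffer pH 7.2 with MgCl2/KCl, 1 h at room temperature. ATP formed was read by luciferase luminescence and normalized to no-enzyme and uninhibited controls.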
Sm TGR block: blocks Schistosoma mansoni thioredoxin glutathione reductase | 3% of 360,000 active | Q962Y6 | Potency, µM (top dose mostly 114 µM), actives largely listed as inhibitors | purified TGR, DTNB reduction, TNB absorbance 405 nm; also: nearly all actives have a fitted effect of over 60% in size
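TGR 20 nM + NADPH 100 uM (dispensed conc.), cpd preinc 15 min RT; start with NADPH (500 uM addition) then DTNB (15 mM addition). Kinetic TNB absorbance, 405 nm filter. Four-parameter Hill fit across titration.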
Shiga toxin inh: Shiga toxin inhibition. Vero cells, Shiga toxin protein synthesis inhibition reporter. inhibition, % at 38.7 µM. 9.2% of 290,000 active; in the data active = inhibition mostly above about 28%, no sharp cut-off; inactive = mostly below about 43%
Giardia FBPA inh: blocks Giardia fructose-bisphosphate aldolase activity. A8B2U2. purified Giardia FBPA. Potency, µM (top dose mostly 59.6 µM), most hits filed as inhibitors. 0.71% of 290,000 active; also: nearly all actives have a fitted effect of over 55% in size
Target sequence (A8B2U2 whole entry, looked up): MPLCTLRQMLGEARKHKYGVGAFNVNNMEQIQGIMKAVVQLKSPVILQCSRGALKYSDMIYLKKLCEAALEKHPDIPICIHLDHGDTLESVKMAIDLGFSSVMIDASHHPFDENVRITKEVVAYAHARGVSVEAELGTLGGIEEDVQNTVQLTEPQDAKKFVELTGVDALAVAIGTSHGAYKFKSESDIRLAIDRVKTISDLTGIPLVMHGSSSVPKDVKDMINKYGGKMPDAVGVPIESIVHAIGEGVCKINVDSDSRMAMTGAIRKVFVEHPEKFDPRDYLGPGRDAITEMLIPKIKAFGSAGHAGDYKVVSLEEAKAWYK
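40 nM FBPA preincubated 10 min at RT with compound (up to 57.5 uM final), then substrate plus GAPDH/TPI/NAD/arsenate coupling and diaphorase/resazurin added. Fluorescence read after 20 min at RT, 525/598 nm.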
Numbers stand for hits. Unless noted, calls follow the shape of the dose curve; as a rule, active = well fitted curve in the direction sought with a large enough effect; inconclusive = small, poorly fitted or top-dose-only effect, or another doubt; inactive = no such curve, though single readings can be large; an effect the other way counts as inactive or inconclusive.

Cc1ccc(NC(=O)N2CCCCCC2)cc1 was read as TbPYK inhibitor inactive, Cycloheximide cs 36, LmPK inh inactive, Sm TGR block inactive and Shiga toxin inh 84.
For COc1ccc(Cl)cc1NC(=O)CN(C)CC(=O)Nc1c(C)n(C)n(-c2ccccc2)c1=O the results were TbPYK inhibitor inactive and Sm TGR block inactive.
`O=C(OCC(=O)N1CCc2ccccc21)c1ccc([N+](=O)[O-])o1` gave TbPYK inhibitor inactive.
For O=C(CSCc1ccccc1)Nc1nccs1 the results were TbPYK inhibitor inactive, Cycloheximide cs 18.2, LmPK inh inactive, Sm TGR block inactive, Shiga toxin inh inactive and Giardia FBPA inh inactive.
Cc1cccc2nc(COc3ccc(Cl)c4cccnc34)cn12 was read as TbPYK inhibitor inactive, Cycloheximide cs 33, LmPK inh inactive, Sm TGR block inactive, Shiga toxin inh 102 and Giardia FBPA inh inactive.
`Cc1ccc(N(C(=O)Cc2cccs2)C(C(=O)NC2CCCCC2)c2ccccn2)cc1C` (configuration not stated) gave TbPYK inhibitor inactive, Cycloheximide cs inactive, LmPK inh inactive, Sm TGR block inactive, Shiga toxin inh 32.4 and Giardia FBPA inh inactive.
Screening O=C(NCc1ccc(Cl)cc1)C(=O)c1cn(CC(=O)N2CCOCC2)c2ccccc12 returned TbPYK inhibitor inactive, Cycloheximide cs inactive, LmPK inh inactive, Sm TGR block inactive and Shiga toxin inh inactive.
Screening O=C(N/N=C/c1ccc(Cl)c([N+](=O)[O-])c1)c1ccc2nc[nH]c2c1 returned TbPYK inhibitor inactive, Cycloheximide cs inactive, LmPK inh inactive, Sm TGR block inactive, Shiga toxin inh inactive and Giardia FBPA inh inactive.
For Cc1oc(-c2cccc(Cl)c2)nc1CS(=O)(=O)CC(=O)NC(C)CCc1ccccc1 (configuration not stated) the results were TbPYK inhibitor inactive and Sm TGR block inconclusive.
COc1ccc(/C=N/NC(=O)c2ccc3nc[nH]c3c2)c(OC)c1 was read as TbPYK inhibitor inactive, Cycloheximide cs inactive, LmPK inh inactive, Sm TGR block inactive and Shiga toxin inh inactive.
`CCOC(=O)c1c(C)c(C(=O)Nc2ccc3c(c2)OCO3)c(C)n1C` gave TbPYK inhibitor inactive, Cycloheximide cs inactive, LmPK inh inactive, Sm TGR block inactive, Shiga toxin inh 41 and Giardia FBPA inh inactive.
COc1ccc(C(=O)Nc2ccnc(-c3cccnc3)n2)cc1 was read as TbPYK inhibitor inactive, Cycloheximide cs inactive, LmPK inh inactive, Sm TGR block inactive, Shiga toxin inh inactive and Giardia FBPA inh inactive.
Screening O=C(Nc1cccc(O)c1)c1cccc(S(=O)(=O)N2CCCCCC2)c1 returned TbPYK inhibitor inactive, Cycloheximide cs 22.6, LmPK inh inactive, Sm TGR block inactive, Shiga toxin inh 43.9 and Giardia FBPA inh inactive.
CCCn1c(NC(=O)c2ccccc2Br)nc2ccccc21 was read as TbPYK inhibitor inactive, Cycloheximide cs 18, LmPK inh inactive, Sm TGR block inactive, Shiga toxin inh inactive and Giardia FBPA inh inactive.
For CCOC(=O)c1ccc(N=c2sc(C(=O)OC)cc(=O)n2-c2ccc(C(=O)OCC)cc2)cc1 the results were TbPYK inhibitor inactive, Cycloheximide cs inactive, LmPK inh inactive, Sm TGR block inactive, Shiga toxin inh inactive and Giardia FBPA inh inactive.
`CC(C)c1ccc(NC(=O)c2ccc3snnc3c2)cc1` gave TbPYK inhibitor inactive, Cycloheximide cs inactive, LmPK inh inactive, Sm TGR block inactive and Shiga toxin inh inactive.
Cc1ccc(S(=O)(=O)N(C)S(=O)(=O)c2ccc(C#N)cc2)cc1 was read as Cycloheximide cs inactive, LmPK inh inactive, Sm TGR block inactive, Shiga toxin inh inactive and Giardia FBPA inh inactive.
Screening Cc1cccc(-c2nc(C#N)c(N3CCCCCC3)o2)c1 returned TbPYK inhibitor inactive, Cycloheximide cs 27.6, LmPK inh inactive, Sm TGR block inactive, Shiga toxin inh 70.2 and Giardia FBPA inh inactive.
For Cc1noc(C)c1S(=O)(=O)N(C)C[C@H]1Oc2ccc(NS(=O)(=O)c3cn(C)cn3)cc2C(=O)N([C@H](C)CO)C[C@@H]1C the results were TbPYK inhibitor inactive.
Screening COc1ccc(CN(C)C(=O)c2ccc3c(=O)n4c(nc3c2)CCC4)cc1 returned TbPYK inhibitor inactive, Cycloheximide cs 44.0, LmPK inh inactive, Sm TGR block inactive and Shiga toxin inh 110.2.
`CC(C)(C)c1ccc(OCc2ccc(C(=O)N/N=C3\CC4CC=CC34)cc2)cc1` (configuration not stated) gave TbPYK inhibitor inactive, Cycloheximide cs 16.8, LmPK inh inactive, Sm TGR block inactive, Shiga toxin inh inactive and Giardia FBPA inh inactive.
For CN(C)Cc1c(-c2ccc(Cl)cc2)nc2ccccn12 the results were TbPYK inhibitor inactive, Cycloheximide cs 45, LmPK inh inactive, Sm TGR block inactive, Shiga toxin inh 126 and Giardia FBPA inh inactive.
For COc1ccc(NC(=O)c2cc(S(=O)(=O)N3CCCCCC3)cn2C)cc1Cl the results were TbPYK inhibitor inactive and Sm TGR block inactive.
`O=C(c1cc2ncc(CCCl)cn2n1)N1CCCCCC1` gave TbPYK inhibitor inactive, Cycloheximide cs inactive, LmPK inh inactive, Sm TGR block inactive, Shiga toxin inh inactive and Giardia FBPA inh inactive.
`COc1ccc(N2C(=O)c3ccccc3NC23CCC(C)CC3)cc1` (configuration not stated) gave TbPYK inhibitor inactive, Cycloheximide cs 32, LmPK inh inactive, Sm TGR block inactive, Shiga toxin inh inactive and Giardia FBPA inh inactive.
For Cc1[nH][nH]c(=O)c1C(c1ccc(-c2ccc(Cl)c(Cl)c2)o1)c1c(C)[nH][nH]c1=O the results were TbPYK inhibitor inactive, Cycloheximide cs inactive, LmPK inh inactive, Sm TGR block 39.8µM, Shiga toxin inh inactive and Giardia FBPA inh inconclusive.
Cc1ccc2nc(-c3ccc(NC(=O)COc4ccccc4C(C)(C)C)cc3)sc2c1 was read as TbPYK inhibitor inactive and Sm TGR block inactive.
For Cc1c(C(=O)N2CCc3ccccc3C2)oc2ccc(Br)cc12 the results were TbPYK inhibitor inactive and Sm TGR block inactive.
COc1ccc2[nH]cc(CCNc3ncncc3-c3cccc(C#N)c3)c2c1 was read as Giardia FBPA inh inactive.
c1ccc(-c2noc(-c3ccno3)n2)nc1 was read as TbPYK inhibitor inactive, Cycloheximide cs 31, LmPK inh inactive, Sm TGR block inactive, Shiga toxin inh 48 and Giardia FBPA inh inactive.
